From PubChem BioAssay AID489025 (Southern Research Specialized Biocontainment Screening …, 2010)
The whole screen tested about 2,300 compounds, of which about 790 (34%) were called active. No rule for the calls is given here. This is one part of the list. Results with a measured potency or affinity are listed apart.

Assay: THP-1 cell cytotoxicity, dose response, cytotoxicity control for non-replicating M. tuberculosis project (AID 489025)
Settings: THP-1 cell viability; series mostly up to 40 µM; viability: at the top concentration

| SMILES | viability |
| --- | --- |
| CCN(CC)C(=O)c1sc2nc(-c3ccccc3)ccc2c1N | 72.4% (inactive) |
| O=C(Nc1ccc(Br)cc1)c1cc([N+](=O)[O-])cc([N+](=O)[O-])c1 | 92% (inactive) |
| Cc1ccc(C(=O)CCNc2ccc(F)c(Cl)c2)o1 | 116% (inactive) |
| CCCCSc1nnc(-c2ccc(C)cc2)o1 | 108% (inactive) |
| CC1=NN(c2ccc(C(=O)O)cc2)C(=O)/C1=C\c1ccc(OC(=O)c2cccs2)cc1 | 112% (inactive) |
| CCC(=O)N/N=C/c1ccc(-c2ccc(Cl)cc2)o1 | 103% (inactive) |
| Cc1ccc(/C=N/NC(=O)c2ccncc2)s1 | 114% (inactive) |
| Cc1ccc(C(=O)N/N=C\c2ccc[nH]2)cn1 | 97.8% (inactive) |
| O=C(N/N=C/c1ccc(Br)s1)c1ccncc1 | 112% (inactive) |
| O=C(N/N=C/c1cccs1)c1cncc(Br)c1 | 101% (inactive) |
| COc1ccc(C(=O)COC(=O)c2ccc([N+](=O)[O-])s2)cc1OC | 98.1% (inactive) |
| Cc1ccc(NC(=O)CC2SC3=NCCCN3C2=O)c(C)c1 (centres undefined) | 86.8% (inactive) |
| CCC1CCC(c2nnc(-c3ccc([N+](=O)[O-])cc3)o2)CC1 (centres undefined) | 110% (inactive) |
| Nc1ccc(Br)c2cccnc12 | 110% (inactive) |
| CCC(C)n1c(=S)[nH]c2ccccc2c1=O (centres undefined) | 90.4% (inactive) |
| CC(C)(C)OC(=O)N/N=C\c1ccc([N+](=O)[O-])s1 | 113% (inactive) |
| O=C(N/N=C/c1ccc(Br)s1)c1cccnc1 | 112% (inactive) |

| SMILES | viability |
| --- | --- |
| COc1cc(/C=C2/C(=O)NN(c3cccc(F)c3)C2=O)ccc1OC(=O)c1ccco1 | 111% (inactive) |
| CCOc1ccc(Nc2ccc([N+](=O)[O-])c3nonc23)cc1 | 83.1% (inactive) |
| CS/C(Nc1cc(Cl)ccc1Cl)=C(/C#N)C(=O)c1ccco1 | 72.6% (inactive) |
| Cc1ccc(NC(=O)C(=O)NNC(=O)c2ccccc2C)cc1Cl | 86.4% (inactive) |
| CCOC(=O)N1CCN(c2cc(C)c([N+](=O)[O-])cc2F)CC1 | 92.8% (inactive) |
| Cc1ccc(CN2CC(C(=O)OCc3ccccc3Cl)CC2=O)cc1 (centres undefined) | 121% (inactive) |
| Cc1cccc(C)c1NC(=O)c1sc(N)nc1-c1ccccc1 | 100% (inactive) |
| Cc1ccc2cc(/C=N/NC(=O)[C@H](C)NC(=O)OC(C)(C)C)c(Cl)nc2c1 | 84.4% (inactive) |
| Cc1ccc(NC(=O)c2noc(C(C)C)c2[N+](=O)[O-])cc1 | 99.2% (inactive) |
| O=C(N/N=C/c1cccc(F)c1)c1c(O)c2ccccc2[nH]c1=O | 80.8% (inactive) |
| CC(=O)Oc1ccc(/C=C2\N=C(C3CCCCC3)OC2=O)cc1 | 106% (inactive) |
| COc1cc(N=c2ssnc2Cl)cc(OC)c1OC | 85.6% (inactive) |
| O=C(CCSc1nnc(-c2ccncc2)o1)Nc1cccc(Cl)c1 | 82.2% (inactive) |
| CCn1ccc(C(=O)Nc2cccc(Cl)c2)n1 | 99.6% (inactive) |
| CCN1CCN(Cc2cc(C(C)(C)C)c(O)c(C(C)(C)C)c2)CC1 | 107% (inactive) |
| CC(=O)Nc1cccc(-c2nc3ccccc3c(=O)o2)c1 | 93% (inactive) |
| CCCCOC(=O)Cn1c(-c2ccccc2)nc2ccccc2c1=O | 107% (inactive) |
